Measurements as given in PubChem BioAssay AID1159580 (chemical genetic matrix, 2015).
About 2,000 (36%) of roughly 5,500 compounds were called active. About 18% were inconclusive and are not listed. No stated cut-off is given here; in the data, active means normalized growth mostly below about 0.91 (no sharp cut-off); inconclusive means no clear call, values can overlap the other calls; inactive means mostly above about 0.92. This is one part of the list.

Assay: chemical genetic growth profiling, strain panel (AID 1159580);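 further: tested at 20 µM; growth read once vehicle control cultures reached saturation at 30 °C; 1 = growth at the plate median or of vehicle wells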
Details: growth OD

Measured: normalized growth

CN[C@@H](C)[C@@H](O)c1ccccc1
inactive: S. cerevisiae deletion strains, locus YKL068W, stronger effect = lower value 0.978 | S. cerevisiae deletion strains, locus YKL085W, strain MDH1 (second series), stronger effect = lower value 0.992 | S. cerevisiae deletion strains, locus YKL085W, strain MDH1, stronger effect = lower value 0.992 | S. cerevisiae deletion strains, locus YKL160W, strain elf1, stronger effect = lower value 0.968 | S. cerevisiae deletion strains, locus YKL190W, strain CNB1, stronger effect = lower value 0.998 | S. cerevisiae deletion strains, locus YKR001C, strain vps1, stronger effect = lower value 0.978 | S. cerevisiae deletion strains, locus YKR026C, strain gcn3, stronger effect = lower value 0.994 | S. cerevisiae deletion strains, locus YKR091W, strain srl3, stronger effect = lower value 1 | S. cerevisiae deletion strains, locus YLL001W, strain dnm1, stronger effect = lower value 1.01 | S. cerevisiae deletion strains, locus YLL026W, stronger effect = lower value 1.01 | S. cerevisiae deletion strains, locus YLL041C, strain sdh2, stronger effect = lower value 1 | S. cerevisiae deletion strains, locus YLR027C, strain aat2, stronger effect = lower value 1 | S. cerevisiae deletion strains, locus YLR039C, strain RIC1, stronger effect = lower value 0.966 | S. cerevisiae deletion strains, locus YLR058C, strain SHM2, stronger effect = lower value 0.988 | S. cerevisiae deletion strains, locus YLR102C, strain apc9, stronger effect = lower value 0.99 | S. cerevisiae deletion strains, locus YLR113W, strain HOG1, stronger effect = lower value 0.984 | S. cerevisiae deletion strains, locus YLR221C, strain rsa3, stronger effect = lower value 0.994 | S. cerevisiae deletion strains, locus YLR258W, strain gsy2, stronger effect = lower value 0.981 | S. cerevisiae deletion strains, locus YLR262C, strain YPT6 (second series), stronger effect = lower value 1.01 | S. cerevisiae deletion strains, locus YLR262C, strain YPT6, stronger effect = lower value 0.914 | S. cerevisiae deletion strains, locus YLR268W, strain sec22, stronger effect = lower value 0.983 | S. cerevisiae deletion strains, locus YLR320W, strain mms22, stronger effect = lower value 0.985 | S. cerevisiae deletion strains, locus YLR330W, strain CHS5, stronger effect = lower value 0.987 | S. cerevisiae deletion strains, locus YLR342W, strain FKS1 (second series), stronger effect = lower value 0.99 | S. cerevisiae deletion strains, locus YLR342W, strain FKS1, stronger effect = lower value 1.01 | S. cerevisiae deletion strains, locus YLR357W, strain rsc2, stronger effect = lower value 0.972 | S. cerevisiae deletion strains, locus YLR370C, strain arc18, stronger effect = lower value 0.982 | S. cerevisiae deletion strains, locus YLR371W, strain rom2, stronger effect = lower value 0.981 | S. cerevisiae deletion strains, locus YLR384C, strain iki3, stronger effect = lower value 0.993 | S. cerevisiae deletion strains, locus YLR418C, strain cdc73, stronger effect = lower value 1.02 | S. cerevisiae deletion strains, locus YML016C, strain PPZ1, stronger effect = lower value 0.987 | S. cerevisiae deletion strains, locus YML032C, strain rad52, stronger effect = lower value 0.979 | S. cerevisiae deletion strains, locus YML120C, strain ndi1, stronger effect = lower value 1.01 | S. cerevisiae deletion strains, locus YML124C, strain tub3, stronger effect = lower value 0.99 | S. cerevisiae deletion strains, locus YMR058W, strain fet3, stronger effect = lower value 1.01 | S. cerevisiae deletion strains, locus YMR078C, strain ctf18, stronger effect = lower value 0.985 | S. cerevisiae deletion strains, locus YMR125W, strain sto1, stronger effect = lower value 0.985 | S. cerevisiae deletion strains, locus YMR129W, stronger effect = lower value 0.976 | S. cerevisiae deletion strains, locus YMR205C, strain PFK2, stronger effect = lower value 0.984 | S. cerevisiae deletion strains, locus YMR223W, strain ubp8, stronger effect = lower value 0.985 | S. cerevisiae deletion strains, locus YMR231W, strain pep5, stronger effect = lower value 0.998 | S. cerevisiae deletion strains, locus YMR263W, strain SAP30, stronger effect = lower value 1.01 | S. cerevisiae deletion strains, locus YMR307W, strain GAS1, stronger effect = lower value 0.881 | S. cerevisiae deletion strains, locus YNL067W, strain RPL9B, stronger effect = lower value 1.04 | S. cerevisiae deletion strains, locus YNL071W, strain lat1, stronger effect = lower value 1.01 | S. cerevisiae deletion strains, locus YNL183C, strain NPR1, stronger effect = lower value 0.978 | S. cerevisiae deletion strains, locus YNL209W, strain ssb2, stronger effect = lower value 0.978 | S. cerevisiae deletion strains, locus YNL233W, strain BNI4, stronger effect = lower value 1.05 | S. cerevisiae deletion strains, locus YNL248C, strain rpa49, stronger effect = lower value 0.986 | S. cerevisiae deletion strains, locus YNL250W, strain rad50, stronger effect = lower value 0.99 | S. cerevisiae deletion strains, locus YNL271C, strain bni1, stronger effect = lower value 0.976 | S. cerevisiae deletion strains, locus YNL298W, strain CLA4, stronger effect = lower value 0.97 | S. cerevisiae deletion strains, locus YNL307C, strain MCK1, stronger effect = lower value 0.992 | S. cerevisiae deletion strains, locus YNL322C, strain KRE1 (second series), stronger effect = lower value 0.977 | S. cerevisiae deletion strains, locus YNR049C, strain mso1, stronger effect = lower value 0.998 | S. cerevisiae deletion strains, locus YNR052C, strain pop2, stronger effect = lower value 0.997 | S. cerevisiae deletion strains, locus YOL006C, strain TOP1, stronger effect = lower value 1.07 | S. cerevisiae deletion strains, locus YOL012C, strain htz1 1.99 | S. cerevisiae deletion strains, locus YOL147C, strain pex11, stronger effect = lower value 0.993 | S. cerevisiae deletion strains, locus YOR001W, strain rrp6, stronger effect = lower value 0.997 | S. cerevisiae deletion strains, locus YOR061W, strain CKA2, stronger effect = lower value 0.971 | S. cerevisiae deletion strains, locus YOR069W, strain VPS5, stronger effect = lower value 0.986 | S. cerevisiae deletion strains, locus YOR070C, strain gyp1, stronger effect = lower value 0.984 | S. cerevisiae deletion strains, locus YOR080W, strain dia2, stronger effect = lower value 0.994 | S. cerevisiae deletion strains, locus YOR083W, strain WHI5, stronger effect = lower value 0.961 | S. cerevisiae deletion strains, locus YOR106W, strain vam3, stronger effect = lower value 1.01 | S. cerevisiae deletion strains, locus YOR136W, strain idh2, stronger effect = lower value 0.991 | S. cerevisiae deletion strains, locus YOR144C, strain elg1, stronger effect = lower value 0.987 | S. cerevisiae deletion strains, locus YOR184W, strain ser1, stronger effect = lower value 0.987 | S. cerevisiae deletion strains, locus YOR231W, strain MKK1, stronger effect = lower value 0.98 | S. cerevisiae deletion strains, locus YOR265W, strain rbl2, stronger effect = lower value 1 | S. cerevisiae deletion strains, locus YOR270C, strain vph1, stronger effect = lower value 1.04 | S. cerevisiae deletion strains, locus YOR290C, strain snf2, stronger effect = lower value 0.972 | S. cerevisiae deletion strains, locus YOR316C, strain cot1, stronger effect = lower value 0.986 | S. cerevisiae deletion strains, locus YPL051W, strain arl3, stronger effect = lower value 0.99 | S. cerevisiae deletion strains, locus YPL078C, strain atp4, stronger effect = lower value 1.02 | S. cerevisiae deletion strains, locus YPL106C, strain sse1, stronger effect = lower value 0.937 | S. cerevisiae deletion strains, locus YPL240C, strain hsp82, stronger effect = lower value 0.993 | S. cerevisiae deletion strains, locus YPL241C, strain CIN2, stronger effect = lower value 0.979 | S. cerevisiae deletion strains, locus YPL256C, strain CLN2, stronger effect = lower value 1.03 | S. cerevisiae deletion strains, locus YPR119W, strain clb2, stronger effect = lower value 0.983 | S. cerevisiae deletion strains, locus YPR141C, strain kar3, stronger effect = lower value 0.989 | S. cerevisiae deletion strains, locus YPR163C, strain tif3, stronger effect = lower value 0.989 | S. cerevisiae deletion strains, locus YPR167C, strain met16, stronger effect = lower value 0.988 | S. cerevisiae deletion strains, strain wtn01, stronger effect = lower value 1 | S. cerevisiae strains, strain wild type, stronger effect = lower value 0.987
